Source: ChEMBL document CHEMBL3433997, “St. Jude Leishmania screening dataset” (2016)

These molecules were tested against Solute carrier family 2, facilitated glucose transporter member 1 (Homo sapiens) (UniProt P11166) (assay: ST_JUDE_LEISH: Cytotoxicity at 2uM final concentration against transgenic Leishmania Mexicana promastigotes LmGLUT1 that are glucose transport deficient and complemented with the human glucose transporter GLUT1. Activity is measured by DNA content using SYBR green in vitro).
Solute carrier family 2, facilitated glucose transporter member 1 (Homo sapiens), sequence (P11166 whole entry): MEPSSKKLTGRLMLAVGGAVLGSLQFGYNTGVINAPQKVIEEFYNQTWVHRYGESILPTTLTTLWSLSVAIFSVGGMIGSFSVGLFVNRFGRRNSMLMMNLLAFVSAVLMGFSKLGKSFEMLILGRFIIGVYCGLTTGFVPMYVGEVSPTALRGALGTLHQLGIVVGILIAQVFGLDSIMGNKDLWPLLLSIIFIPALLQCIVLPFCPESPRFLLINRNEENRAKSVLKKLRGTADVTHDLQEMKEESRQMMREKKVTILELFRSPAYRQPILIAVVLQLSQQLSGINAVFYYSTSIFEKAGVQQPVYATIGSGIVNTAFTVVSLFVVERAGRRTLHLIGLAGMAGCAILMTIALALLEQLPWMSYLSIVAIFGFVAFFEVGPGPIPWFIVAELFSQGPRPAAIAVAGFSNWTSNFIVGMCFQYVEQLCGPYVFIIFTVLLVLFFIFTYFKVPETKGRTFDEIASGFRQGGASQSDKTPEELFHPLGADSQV
Assay type: functional

Structure (SMILES)	inhibition
Cc1ccc(-c2ccc(Cl)cc2Oc2cnc(N)nc2N)o1	1.95%
CCN1CCN(c2cc(C)c3cc(NC(=O)c4ccc(C(C)(C)C)cc4)ccc3n2)CC1	-0.6%
CN1CCC=C(C(=O)NCC(C)(C)c2nc(-c3ccc(Cl)c(O)c3)c(-c3ccncc3)[nH]2)C1	6.76%
C#CC(C)(CO)N1CCCC1 (stereo not given)	1.89%
O=C(N[C@@H](Cc1ccccc1)C(=O)NC1CCCCCC1)c1ccc(O)c(-c2cccc(C(F)(F)F)c2)c1	5.83%
CC(C)c1ncc(-c2ccncc2)c(C2CCC(CNC(=O)c3ccncc3)CC2)n1 (stereo not given)	3.67%
COc1ccc(-c2nc(NC(=O)CSc3ccc([N+](=O)[O-])cc3)sc2C)cc1	0.33%
Cc1c(Cl)cccc1S(=O)(=O)Nc1cccc(CCN2CCC(N3CCCCC3)CC2)c1	2.7%
O=[N+]([O-])c1ccccc1/C=N/Nc1ccnc2ccc(C(F)(F)F)cc12	-0.59%
CCCN(CCC)C(=O)c1cc(C(=O)N[C@@H](Cc2ccccc2)[C@H](O)CNC2CC2)cc(N2CCCCS2(=O)=O)c1	2.88%
COc1cc(NC(=O)c2cccs2)c(C(=O)NCc2ccc(C)cc2)cc1OC	5.62%
O=C(Nc1ccc(-c2nc3ccccc3[nH]2)cc1)c1cccc(S(=O)(=O)N2CCOCC2)c1	4.9%
CC(C)(CNC(=O)[C@@H]1CCCCN1)c1nc(-c2ccc(Cl)c(O)c2)c(-c2ccncc2)[nH]1	2.07%
CNCCNc1nccc(N2CCc3ncnc(Nc4ccc(OCc5cccc(F)c5)c(Cl)c4)c3C2)n1	3.85%
Nc1nccc2ccc(-c3ccncc3)cc12	5.87%
O=C(Nc1ccc(Br)cc1)c1cc(Br)ccc1NS(=O)(=O)c1cc(C(F)(F)F)cc(C(F)(F)F)c1	-2.23%
COc1ccc(O)c(Cc2cnc3nc(N)[nH]c(=O)c3c2C)c1	1.02%
CC1(C)N=C(N)N=C(Nc2ccc(Cl)cc2)N1	14.5%
CN(C)c1ccc(-c2nnc(Sc3ccc(C#N)c([N+](=O)[O-])c3)n2Cc2ccco2)cc1	3.82%
CCOc1ccc(C(=O)N2CCOC(CCN3CCC(c4ccccc4)CC3)(c3ccc(Cl)c(Cl)c3)C2)cc1 (stereo not given)	3.91%

Structure (SMILES)	inhibition
CCN(CCCN1CCCCC1)c1cc(C)nc(Nc2cccc3c2CCCC3)n1	3.95%
O=C(Nc1cccc(-c2cccc(-c3nc4ccccc4[nH]3)c2)c1)Nc1ccc2c(c1)OCO2	4.3%
O=C(NCCCCN1CCC(c2ccc3ccccc3c2O)CC1)c1ccc(NC(=O)c2ccc(Cl)cc2)cc1	-0.08%
CCSc1ccccc1COc1c(C)nc(N)nc1N	6.84%
CCNC(=O)Nc1ccc(-c2cnc(N)c(-c3nc4ccc(OC)cc4[nH]3)c2)cc1	3.5%
Cc1nc(N)nc(N)c1-c1cc(Cl)c(Cl)c(Cl)c1	0.4%
CC(C)(C)C(=O)Oc1ccc(CC2NCCc3cc(OC(=O)C(C)(C)C)c(OC(=O)C(C)(C)C)cc32)cc1OC(=O)C(C)(C)C (stereo not given)	8.66%
CC(=O)Nc1ccc(CN2CCc3ccc(NS(=O)(=O)c4ccc(-c5cccc(C(F)(F)F)c5)cc4)cc3CC2)s1	2.54%
CN1CCCC1CCOc1ccc2c(c1)N(C(=O)Nc1cc(Br)cc(C(F)(F)F)c1)CC2 (stereo not given)	-1.82%
Cc1cccc2nc(-c3ccc(-c4ccc(NC(=O)Nc5ccsc5)cc4)cc3)[nH]c12	0.7%
Cc1cccc(-c2nn(-c3ccccc3)c3[nH]c(=O)c(CNC4CCCC4)cc23)c1	2.26%
CCNc1cc(C(=O)N[C@@H](Cc2ccccc2)[C@H](O)CNCc2cc(OC)cc(OC)c2)cc(N2CCCC2=O)c1	7.69%
Nc1cccc(CNCc2cccc(-c3cccc(-c4nc5cc(C(F)(F)F)ccc5[nH]4)c3)c2)c1	1.23%
CCCCSc1c(CNCCCCCCNCc2ccc3ccccc3c2SCCCC)ccc2ccccc12	10.7%
Cc1cccc2nc(-c3cccc(-c4cccc(NC(=O)CNC(=O)c5ccc(O)cc5)c4)c3)[nH]c12	0.25%
CC(C)CC(=O)NC1CCN(Cc2c(-c3cccs3)nc3ccccc3c2C(=O)N[C@@H](C)C2CCCCC2)CC1	6.03%
Clc1ccc2c(NCc3ccccn3)ccnc2c1	9.87%
COc1ccc(OC)c(-c2cccc(-c3cccc(NC(=O)c4ccc([N+](=O)[O-])o4)c3)n2)c1	6.43%
COc1cc2ccccc2cc1CCNCCCCNCCc1cc2ccccc2cc1OC	101%
Cn1cnc2c(SCc3ccc(OCc4ccccc4)cc3)ncnc21	2.71%
